# TDP1 cell noCPT = qHTS for Inhibitors of human tyrosyl-DNA phosphodiesterase 1 (TDP1): qHTS in cells in absence of CPT. Potency, µM (titrated, usually from 46.2 µM), for inactives: at the highest dose activity change, negative = growth inhibition, usual class: inhibitors. AID 686978, 2013. hit rate 15% among 420,000. DT40 Tdp1-/- hTDP1 cells, no CPT, ATP luminescence, 48 h; further: potency means the concentration at half of the fitted maximal effect; nearly all actives have a fitted effect of over 55% in size
#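 Growth of hTDP1-complemented DT40 Tdp1-knockout cells is measured by ATP luminescence after at least 48 hr compound exposure at 37 °C, with DMSO substituting for the 20 nM CPT used in the parallel screen.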
# Gal4-VP16 FLuc = counter-screen for ROR gamma inhibitors: Gal4-VP16 reporter; Drosophila S2 Gal4-VP16 UAS-luciferase, luminescence, 20 h; Potency, µM (titrated, usually from 53.6 µM), without a hit: at the highest dose activity, negative = inhibition, usual class: inhibitors; hit rate 3.5% among 310,000; AID 2546;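 further: Gal4-VP16 expression switched on by copper sulfate through the metallothionein promoter; potency means the concentration at half of the fitted maximal effect; nearly all actives have a fitted effect of over 50% in size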
# ELG1 repair inh = ELG1-dependent DNA repair inhibition; HEK293T ELG1-luciferase reporter, luminescence, 16 h; DNA damage induced by 5-fluorouridine; hit rate 2.3% among 330,000; Potency, µM (top dose mostly 46.1 µM), for the others: top-dose activity change, negative = inhibition, actives largely listed as inhibitors; further: potency means the concentration at half of the fitted maximal effect; nearly all actives have a fitted effect of over 55% in size
#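 Reporter activity after DNA damage by 5-fluorouridine is monitored. Compound-treated cells incubate 16 hr at 37 °C, then ONE-Glo is added for 30 min before luminescence reading.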
# IL1B secr inh = inflammasome signaling inhibition, IL-1 beta readout; AID 743279; THP-1 LPS/ATP IL-1B secretion, AlphaLISA, 16 h; stronger effect = lower value; activity change, % at 57.5 µM; hit rate 4.7% among 360,000; in the data active means activity change below about -50%; inconclusive means mostly about -30% to -49%
#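 Secreted IL-1B measured by AlphaLISA bead assay after 16 h compound exposure of THP-1 cells; compounds (final up to 57.5 uM) added 1 h before LPS (250 ng/mL) and ATP (1.25 mM) stimulation; lower signal means less secretion.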
# RORg inh = blocks mouse ROR gamma transcriptional activity. P51450. Potency, µM (series often up to 53.6 µM), for inactives: at the top dose activity change, negative = inhibition, most hits filed as inhibitors. Drosophila S2 Gal4-RORgamma UAS-luciferase reporter, 20 h. hit rate 5.4% among 310,000; further: potency means the concentration at half of the fitted maximal effect; nearly all actives have a fitted effect of over 60% in size
# Target sequence (P51450 whole entry, looked up, the tested form may be a part): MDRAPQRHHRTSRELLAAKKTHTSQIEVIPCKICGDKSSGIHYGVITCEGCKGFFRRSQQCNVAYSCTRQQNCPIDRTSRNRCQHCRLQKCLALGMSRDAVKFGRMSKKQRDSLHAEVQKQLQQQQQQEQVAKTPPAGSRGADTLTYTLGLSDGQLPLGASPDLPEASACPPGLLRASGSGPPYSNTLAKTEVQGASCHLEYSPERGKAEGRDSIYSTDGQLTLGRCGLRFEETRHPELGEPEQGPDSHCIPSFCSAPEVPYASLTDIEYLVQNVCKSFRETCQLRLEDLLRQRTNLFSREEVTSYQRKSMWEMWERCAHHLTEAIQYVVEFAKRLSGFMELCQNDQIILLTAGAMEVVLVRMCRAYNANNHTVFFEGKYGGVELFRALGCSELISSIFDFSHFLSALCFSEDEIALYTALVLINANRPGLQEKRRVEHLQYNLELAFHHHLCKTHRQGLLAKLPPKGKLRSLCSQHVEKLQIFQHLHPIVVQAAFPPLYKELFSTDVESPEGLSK
#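 ROR gamma transcriptional activity was tracked as Gal4-UAS luciferase output in stably transfected Drosophila Schneider cells, with compound added 1 hr before 700 uM copper sulfate induction and a 20 hr ambient-temperature incubation.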
# DT40 TDP1 CPT = growth inhibition of DT40 Tdp1-/-;hTDP1 cells with camptothecin (screen for TDP1 inhibitors); chicken DT40 Tdp1-/-;hTDP1 cells + 20 nM CPT, ATP luminescence, 48 h; Potency, µM (titrated, usually from 46.2 µM), for inactives: at the highest dose activity change, negative = growth inhibition, most hits filed as inhibitors; hit rate 12% among 420,000; AID 686979; further: potency means the concentration at half of the fitted maximal effect; nearly all actives have a fitted effect of over 55% in size
#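 Chicken DT40 Tdp1-/- cells stably complemented with human TDP1 were seeded at 400 cells/well in medium containing 20 nM camptothecin, exposed to pin-transferred compounds, and grown at 37 °C for at least 48 hr. Viability was read as ATP luminescence.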
# The depositor's hits bear a star; i = inactive; ? = inconclusive; / = no result given; [ ] = dose if it differs, or a comment. Hits are enriched below; roughly 21% of the tested compounds scored in any of these assays. Unless noted, the call rests on the fitted dose curve; in most records, active means well fitted curve in the direction sought with a large enough effect; inconclusive means small, poorly fitted or top-dose-only effect, or another doubt; inactive means no such curve, though single readings can be large; an effect the other way counts as inactive or inconclusive. On the % scale 0 is the no-effect control and ±100 the full control effect.
SMILES,TDP1 cell noCPT,Gal4-VP16 FLuc,ELG1 repair inh,IL1B secr inh,RORg inh,DT40 TDP1 CPT
CCOc1cc(C2c3c(-c4ccccc4O)n[nH]c3C(=O)N2CCc2ccccc2)ccc1O (stereo unspecified),?,/,/,/,/,16µM*
Cc1ccc2c(c1)nnn2C1CCN(C(=O)NC23CC4CC(CC(C4)C2)C3)CC1,/,-2%[0.365 µM],?,/,?,/
Cc1cc(C)c2c(CC(=O)NCc3ccco3)coc2c1,?,3%,1%,21,?,?
COc1ccc(-c2cnc(C)o2)cc1S(=O)(=O)Nc1ccc(C)c(F)c1,2.6µM*,/,/,/,/,2.6µM*
O=c1cc(CN2CCCC2)c2c(ccc3ccccc32)o1,-4%,/,/,8,/,-3%
CCCCNC(=O)C1(C)CCN1Cc1ccc(C#N)cc1 (stereo unspecified),-12%,/,/,-14,/,-24%
COc1ccc(CN2C=C3C(=O)C(C)(OC(=O)C4CCCC4)C(=O)C=C3C=C2c2ccsc2)cc1 (stereo unspecified),12µM*,3%,-6%,-3,-5%,?
Cc1ccccc1OCCC(=O)N(Cc1ccccc1)c1c(N)n(Cc2ccccc2)c(=O)[nH]c1=O,-10%,-12%,-12%,-3,-2%,?
CCCCCCCC(=O)CC[C@@H]1[C@@H](C/C=C\CCCC(=O)OC(C)C)[C@@H](O)C[C@H]1O,7.5µM*,/,/,/,/,7.5µM*
COc1ccc(/C=N/N2CCOCC2)cc1O,-1%,18%,?,7,30%,12%
CC1=CC(C)(C)N(C(=O)CNC2CCCCC2)c2cc(C)ccc21,?,5%,-3%,-21,-28%,?
CCCn1ccc2c(OCC(=O)Nc3ccccc3OCC)cccc2c1=O,12µM*,/,/,/,/,21µM*
CCCCCc1c(-c2ccc(Cl)cc2)ncn1CCc1ccccc1OC,7.3µM*,/,/,-63*,/,8.2µM*
C/C=C/OC(=O)NC(c1cccc(C)c1)[C@@]1(C(=O)OCC)CCCC1=O (stereo partly specified),/,-4%[10 µM],/,/,1%[10 µM],/
Cc1ccc(NC(=O)c2ccc(S(=O)(=O)NCc3ccco3)cc2)cc1,-12%,-7%,?,-10,-41%,-27%
CCOc1ccc(S(=O)(=O)N2CCN(c3nc(-c4ccccc4)nc4ccccc34)CC2)cc1,-16%,/,/,/,/,5%
O=C(Nc1cccc(-c2nc3ccccc3o2)c1)c1ccc(N2C(=O)C3C4C=CC(C4)C3C2=O)cc1 (stereo unspecified),8.2µM*,-4%,16µM*,65,30%,7.3µM*
Cc1ccsc1C(=O)N1CCN(C(=O)c2ccco2)CC1,16%,/,8%,-2,/,2%
CCN(CC)C(=O)C1=C(C)N(CCCN2CCCC2=O)C(=O)C(CC(=O)NC2CCCC2)C1 (stereo unspecified),-3%,/,/,0,/,-7%
Cc1cc(C)n(-c2nc3sc4c(c3c(=O)[nH]2)CCCC4)n1,/,1.4µM*,17%,/,0.71µM*,/
CCC1CN(CCNC(=O)c2cccc3nccnc23)Cc2cc(OC)ccc2O1 (stereo unspecified),?,/,/,/,/,9%[9.04 µM]
COCCCNC(=O)C[C@H]1C[C@H](C(=O)N2CCCCC2)[C@@]2(C)c3[nH]c4cc(-c5ccco5)ccc4c3CCN2C1=O,?,/,-26%,-12,/,16µM*
Cc1ccc(COc2ccc(/C=N/NC(=O)c3nnn(-c4nonc4N)c3COc3ccc(F)cc3)cc2)cc1,?,2%,4%,24,?,?
COc1ccc(CCC(=O)NCc2nc3cccnc3n2Cc2ccc(C)cc2)cc1,23µM*,/,/,/,/,?
CC1CCCN(S(=O)(=O)c2ccc(NC(=O)CN3CCCCC3)cc2)C1 (stereo unspecified),-24%,4%,-10%,-4,3%,-26%
O=C1c2cccc(-c3ccc(C(F)(F)F)cc3)c2C2CCCCN12 (stereo unspecified),?,/,/,48,/,?
